Experimental findings from PubChem BioAssay are described below.

Values without a mark were called inactive.

In the assay the target is Dihydroorotate dehydrogenase (quinone), mitochondrial (Plasmodium falciparum (isolate 3D7)) (UniProt Q08210). Kind of assay: inhibition of P. falciparum DHODH – biochemical, C-terminal His tag, absorbance 600 nm, primary screen (AID 1175).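 Note: recombinant parasite enzyme with a five histidine tag at its C terminus; test concentration not given here.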 The settings on record: PfDHODH enzyme, DCIP absorbance 600 nm; higher = more signal, called active from +8 up or from −8 down.
Chain of Dihydroorotate dehydrogenase (quinone), mitochondrial (Plasmodium falciparum (isolate 3D7)) (Q08210 whole entry, looked up): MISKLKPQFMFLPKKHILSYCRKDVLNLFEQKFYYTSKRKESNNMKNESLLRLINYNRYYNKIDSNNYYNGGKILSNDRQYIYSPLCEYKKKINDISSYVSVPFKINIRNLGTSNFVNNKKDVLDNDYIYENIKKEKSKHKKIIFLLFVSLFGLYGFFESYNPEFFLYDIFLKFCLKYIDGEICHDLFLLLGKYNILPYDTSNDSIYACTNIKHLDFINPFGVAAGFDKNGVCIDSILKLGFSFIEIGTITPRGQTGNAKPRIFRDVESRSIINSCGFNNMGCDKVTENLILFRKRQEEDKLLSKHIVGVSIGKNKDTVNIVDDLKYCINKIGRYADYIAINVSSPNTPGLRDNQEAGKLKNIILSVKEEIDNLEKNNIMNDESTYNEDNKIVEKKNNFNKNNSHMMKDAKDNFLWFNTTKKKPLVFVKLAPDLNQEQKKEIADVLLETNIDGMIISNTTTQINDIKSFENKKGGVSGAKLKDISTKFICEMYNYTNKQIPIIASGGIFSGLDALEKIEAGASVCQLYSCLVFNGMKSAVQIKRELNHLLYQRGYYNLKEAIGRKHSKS
On to `COC(=O)[C@@]1(Cc2ccc(F)cc2)[C@H]2c3cc(C(=O)N(C)C)n(Cc4ccc(O)c(OC)c4)c3C[C@H]2CN1C(=O)c1ccccc1`, for which the composite z-score is -0.764.
For the compound `CO[C@H]1O[C@H](CO)[C@@H](OC(=O)Nc2cccc(F)c2)[C@H](OC(=O)Nc2ccccc2-c2ccccc2)[C@H]1OC(=O)Nc1ccccc1-c1ccccc1`, the composite z-score was 0.791.
Then `C=C(CCCC)/C(=C/C[C@H](OC(C)=O)c1ccc(OCCO)cc1)c1cc(C(=O)OC)ccc1OC`, with -0.793; and `COCCCNC(=O)[C@@]1(Sc2ccc(C)cc2)CC(=O)N(Cc2ccccc2Cl)[C@@H]1c1ccc(CO)cc1I`, with -2.66; and `COc1cccc(/C=C(\C#N)C(=O)Nc2c(C)n(C)n(-c3ccccc3)c2=O)c1`, with -1.14.
With `CS(=O)(=O)CCOC(=O)C1=CC(CCCO)=CC(C2CC2)N(Cc2cccc(OC(F)(F)F)c2)C=C1C(=O)OCCS(C)(=O)=O` (stereo not given), the composite z-score is -0.0527.
As for `COc1ccc(C#Cc2ccc3c(c2)[C@]2(C(=O)N3)[C@H](C(=O)Nc3nc4ccccc4s3)[C@H]3C(=O)O[C@H](c4ccccc4)[C@H](c4ccccc4)N3[C@@H]2c2ccccc2OCCO)cc1`, the composite z-score is -5.43.
For the compound `C=C[C@@H](C)[C@@H](OC(=O)Nc1ccc(SC)cc1)c1ccc(OCCO)cc1`, the composite z-score was 0.05.
In the case of `CC(=O)N1CC(C(O)C2C=CC3C(=O)NC(=O)C3N2Nc2ccc(Cl)cc2Cl)c2ccccc21` (stereo not given), the composite z-score is 0.905.
Consider `CC(C)C[C@@H]1NC(=O)[C@H]2C[C@@H](C(=O)NCCCCCN)[C@@H](c3cccc(OCCO)c3)N2C1=O`, for which the composite z-score was -1.36.
As for `C=C(/C(=C/C[C@@H](OC(C)=O)c1ccc(CO)o1)c1cc(C(=O)OC)ccc1OC)C(C)C`, the composite z-score is -0.805.
With `O=C1OCC=C[C@H]2OC34C=CCN(c5ccc6ccccc6c5)C(=O)[C@H]3N(CCCCCO)C(=O)[C@@H]4[C@@H]12` (stereo not given in full), the composite z-score was 0.28.
With `COC(=O)[C@@]1(Cc2ccccc2)[C@H]2c3cc(C(=O)N4CCCC4)n(CCSCCO)c3C[C@H]2CN1C(=O)c1ccccc1` the figure was -0.337; with `NC(=O)[C@@H]1[C@H]2C(=O)O[C@H](c3ccccc3)[C@H](c3ccccc3)N2[C@H](c2ccc(OCCO)cc2)[C@@]12C(=O)Nc1ccc(C#CCCO)cc12`, -1.26; with `[N-]=[N+]=Nc1ccccc1C[C@]1(C(=O)NCc2ccccc2)COC(c2ccc(OCCCO)cc2)=N1`, 0.363.
Turning to `CN1C(=O)[C@@]2(Cc3ccccc3)N=C(c3ccc(OCCCO)cc3)O[C@H]2c2ccccc21`, the composite z-score is 0.271.
With `CCOC(=O)C[C@H]1[C@H](OC(=O)c2ccccc2-c2ccccc2)[C@@H](NC(=O)c2ccc3ccccc3n2)c2cc(OCCCO)ccc2N1C(=O)c1ccccc1`, the composite z-score was 0.742.
In the case of `Nc1cc(Br)ccc1C(=O)O`, the composite z-score was -0.627.
For the compound `C=C(COC)C(=O)CC[C@@H](OC(=O)c1cccnc1)c1ccccc1OCCO`, the composite z-score was -0.4.
On to `CCOC(=O)C1=C[C@@H](c2ccccc2)N(S(=O)(=O)c2ccc(C)cc2)[C@H]1c1ccccc1`, for which the composite z-score was -0.629.
On to `CC(C)c1ccc(NN2C(C(O)Cc3ccccc3)C=CC3C(=O)N(c4ccccc4)C(=O)C32)cc1` (stereo not given), for which the composite z-score was -0.335.
For `C=CCC(OC(C)=O)[C@@H]1[C@@H](N(Cc2ccc(-c3cccc(C(F)(F)F)c3)o2)C(=O)Cc2ccc(OC)cc2)c2cc(OCCCO)ccc2N1C(=O)Cc1ccc2ccccc2c1` (stereo not given in full), the composite z-score is 1.02.
Regarding `COCCOC(=O)N1C(=O)[C@@]2(c3cc(C#CCNC(N)=O)ccc31)[C@H](c1ccc(O)cc1)N1[C@H](c3ccccc3)[C@H](c3ccccc3)OC(=O)[C@H]1[C@@H]2C(N)=O`, the composite z-score was 0.329.
As for `C=CC1c2cc(O)c(OC)cc2CCN1Cc1ccc([N+](=O)[O-])o1` (stereo not given), the composite z-score is 0.294.
For the compound `CC(=O)n1cc(C(O)C2C=CC3C(=O)N(c4ccccc4)C(=O)C3N2Nc2ccc(C(C)C)cc2)c2ccccc21` (stereo not given), the composite z-score was 0.708.
For the compound `CO[C@H]1O[C@H](CO)[C@@H](OC(=O)c2ccc(Br)cc2)[C@@H]2OC(=O)[C@H](Cc3ccccc3)C/C=C/C[C@@H](Cc3ccccc3)C(=O)O[C@@H]12`, the composite z-score was -0.854.
`CN(C)CCCC[C@@H]1NC(=O)[C@@H]2C[C@H](C(=O)O)[C@H](c3cccc(OCCO)c3)N2C1=O`: the composite z-score is -0.126.
Then `CCCCCCCCCCC(O)C1C=CC2C(=O)N(c3ccccc3)C(=O)C2N1Nc1ccccc1F` (stereo not given), with 0.742; and `C=CCOC(=O)[C@H]1[C@@H]2C(=O)O[C@@H](c3ccccc3)[C@@H](c3ccccc3)N2[C@@H](c2ccc(OCCOC(=O)[C@H]3C[C@H]4C(=O)N[C@@H](CCCCNC(C)=O)C(=O)N4[C@H]3c3cccc(OCCO)c3)cc2)[C@]12C(=O)Nc1ccc(I)cc12`, with 1.34.
Regarding `Cc1ccc(F)cc1S(=O)(=O)N[C@@H]1CCN(Cc2cccc3[nH]ccc23)C1`, the composite z-score is 0.31.
For the compound `CC(C)C(=C=CC[C@@H](O)c1cccc(OCCO)c1)C[C@@H](O)c1ccccn1`, the composite z-score was -6.55.
`[N-]=[N+]=NCc1ccccc1[C@H]1OC(c2ccc(OCCCO)cc2)=N[C@@]1(Cc1ccccc1)C(=O)NCCN1CCOCC1`: the composite z-score was -0.905.
With `C=CC[C@H](OC(=O)Nc1ccc(SC)cc1)c1ccc(OCCO)cc1` the figure was -1.51; with `CN(C)C(=O)[C@@]1(Cc2ccccc2)COC(c2ccc(OCCCO)cc2)=N1`, 0.263; with `NC(=O)[C@H]1[C@@H]2C(=O)O[C@@H](c3ccccc3)[C@@H](c3ccccc3)N2[C@@H](c2ccc(O)cc2)[C@]12C(=O)Nc1ccc(C#CC3=CCCCC3)cc12`, -0.146.
